For assay [1], the target named is human Caspase 5 (CASP5), CASP5 (gene 838) (UniProt P51878). Kind of assay: NVS_ENZ_hCASP5: NovaScreen (NVS) Enzymatic Assay for human Caspase 5 (CASP5) (AID 2283137). The gist of the method:
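Loss of fluorescent signal versus DMSO scored for E. coli-derived human CASP5 cleaving a fluorescent substrate, 2 h post-dosing; compounds first tested at 25 uM in duplicate, hits rerun in concentration series with 50 uM top concentration.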

The target of another assay is Caspase-3 (Homo sapiens) (UniProt P42574). Kind of assay: NVS_ENZ_hCASP3: NovaScreen (NVS) Enzymatic Assay for human Caspase 3 (CASP3) (AID 2283139). As to the method:
NVS_ENZ_hCASP3 is a biochemical, single-readout assay that uses extracted gene-proteins from E. coli in a cell-free assay. Measurements were taken 1 hour after chemical dosing in a 96-well plate.NVS_ENZ_hCASP3 is one of one assay component(s) measured or calculated from the NVS_ENZ_hCASP3 assay. It is designed to make measurements of enzyme activity, a form of enzyme reporter, as detected with fluorescence intensity signals by Fluorescence technology.Data from the assay component NVS_ENZ_hCASP3 was analyzed into 1 assay endpoint. This assay endpoint, NVS_ENZ_hCASP3, was analyzed in the positive analysis fitting direction relative to DMSO as the negative control and baseline of activity. […] Furthermore, this assay endpoint can be referred to as a primary readout, because this assay has produced multiple assay endpoints where this one serves a enzymatic activity function. […]
Binding assays used specific radioligands (tritiated, iodinated) with non-radioactive competitive displacement ligands in agonist or antagonist protocols (as indicated) and various reference compounds and inhibitors to titrate specific binding to receptors and transporters. Most enzyme assays (CYPs, kinases, phosphatases, proteases, HDACs) used recombinant protein and specific substrates (fluorescence mostly, some colorimetric and radioactive) and inhibitors, followed by a biochemical separation of substrate and product. […]

Assay [2] addresses human Aurora Kinase A - serine/threonine-protein Kinase 6 (AurA), AURKA (gene 6790) (UniProt O14965). In words: NVS_ENZ_hAurA: NovaScreen (NVS) Enzymatic Assay for human Aurora Kinase A - serine/threonine-protein Kinase 6 (AurA) (AID 2283142). In a few lines:
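Recombinant human AurA activity read by fluorescence after mobility-shift separation of product from substrate; 1 hour incubation. Chemicals first run in duplicate at 25 uM, then concentration series to 50 uM if over threshold; fitted relative to DMSO.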

Assay [3] addresses human Caspase 4 (CASP4), CASP4 (gene 837) (UniProt P49662). Kind of assay: NVS_ENZ_hCASP4: NovaScreen (NVS) Enzymatic Assay for human Caspase 4 (CASP4) (AID 2283143). On the procedure: NVS_ENZ_hCASP4 is a biochemical, single-readout assay that uses extracted gene-proteins from E. coli in a cell-free assay. Measurements were taken 2 hours after chemical dosing in a 96-well plate.NVS_ENZ_hCASP4 is one of one assay component(s) measured or calculated from the NVS_ENZ_hCASP4 assay. It is designed to make measurements of enzyme activity, a form of enzyme reporter, as detected with fluorescence intensity signals by Fluorescence technology.Data from the assay component NVS_ENZ_hCASP4 was analyzed into 1 assay endpoint. This assay endpoint, NVS_ENZ_hCASP4, was analyzed in the positive analysis fitting direction relative to DMSO as the negative control and baseline of activity. Using a type of enzyme reporter, loss-of-signal activity can be used to understand changes in the enzymatic activity as they relate to the gene CASP4. Furthermore, this assay endpoint can be referred to as a primary readout, because this assay has produced multiple assay endpoints where this one serves a enzymatic activity function. To generalize the intended target to other relatable targets, this assay endpoint is annotated to the protease intended target family, where the subfamily is cysteine protease. […]

Records with an inconclusive call do not appear. Active and inactive are the calls of the source. Rule for the calls: active = hit-call score of the fitted dose curve at least 0.9, where 1 is the maximum; inconclusive = response in the unintended direction; inactive = score below 0.9.

This is an account of results in PubChem BioAssay (EPA / NIEHS).

Sequence of human Caspase 5 (CASP5), CASP5 (gene 838) (P51878 whole entry, looked up): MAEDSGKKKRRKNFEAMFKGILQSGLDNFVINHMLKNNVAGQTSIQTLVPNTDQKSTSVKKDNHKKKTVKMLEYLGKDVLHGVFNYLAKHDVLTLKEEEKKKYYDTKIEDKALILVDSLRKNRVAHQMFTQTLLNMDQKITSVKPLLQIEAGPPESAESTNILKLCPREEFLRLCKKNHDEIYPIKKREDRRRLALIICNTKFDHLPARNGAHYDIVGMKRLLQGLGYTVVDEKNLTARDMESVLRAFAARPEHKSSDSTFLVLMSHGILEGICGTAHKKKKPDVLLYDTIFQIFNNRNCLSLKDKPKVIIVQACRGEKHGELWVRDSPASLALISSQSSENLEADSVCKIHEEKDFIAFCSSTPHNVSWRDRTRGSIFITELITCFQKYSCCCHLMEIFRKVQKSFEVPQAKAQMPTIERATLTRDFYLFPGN
Sequence of human Aurora Kinase A - serine/threonine-protein Kinase 6 (AurA), AURKA (gene 6790) (O14965 whole entry, looked up): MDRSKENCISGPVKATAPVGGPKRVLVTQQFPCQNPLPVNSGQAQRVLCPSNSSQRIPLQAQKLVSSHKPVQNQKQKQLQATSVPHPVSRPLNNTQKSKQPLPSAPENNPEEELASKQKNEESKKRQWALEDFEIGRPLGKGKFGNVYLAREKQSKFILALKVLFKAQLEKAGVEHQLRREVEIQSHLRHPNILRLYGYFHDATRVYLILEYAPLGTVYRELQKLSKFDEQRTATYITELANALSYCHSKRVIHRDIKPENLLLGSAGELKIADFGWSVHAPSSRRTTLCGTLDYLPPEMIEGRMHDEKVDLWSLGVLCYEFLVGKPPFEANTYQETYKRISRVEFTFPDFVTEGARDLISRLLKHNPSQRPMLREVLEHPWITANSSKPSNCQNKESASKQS
Sequence of human Caspase 4 (CASP4), CASP4 (gene 837) (P49662 whole entry, looked up): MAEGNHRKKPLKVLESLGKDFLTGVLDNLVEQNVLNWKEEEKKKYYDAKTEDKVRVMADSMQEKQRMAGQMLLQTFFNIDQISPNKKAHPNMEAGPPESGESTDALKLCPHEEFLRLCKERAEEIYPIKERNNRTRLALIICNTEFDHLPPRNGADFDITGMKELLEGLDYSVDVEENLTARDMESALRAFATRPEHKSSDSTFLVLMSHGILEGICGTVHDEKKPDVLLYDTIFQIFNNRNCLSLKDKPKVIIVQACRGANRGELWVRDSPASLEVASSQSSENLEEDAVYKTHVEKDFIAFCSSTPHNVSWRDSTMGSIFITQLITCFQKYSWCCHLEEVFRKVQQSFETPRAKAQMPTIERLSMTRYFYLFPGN
Sequence of Caspase-3 (Homo sapiens) (P42574 whole entry, looked up): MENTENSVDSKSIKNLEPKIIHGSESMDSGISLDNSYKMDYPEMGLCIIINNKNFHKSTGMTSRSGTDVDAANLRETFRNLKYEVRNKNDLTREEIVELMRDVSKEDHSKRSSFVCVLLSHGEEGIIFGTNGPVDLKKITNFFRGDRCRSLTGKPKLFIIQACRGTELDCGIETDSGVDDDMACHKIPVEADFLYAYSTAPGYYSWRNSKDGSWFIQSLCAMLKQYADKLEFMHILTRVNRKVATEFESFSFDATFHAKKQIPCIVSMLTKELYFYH

As for `Nc1c(Cl)c(Cl)nc(C(=O)O)c1Cl`, the call in assay [1] was inactive.

`O=c1n(Cl)c(=O)n(Cl)c(=O)n1Cl`: the outcome in assay [1] was inactive.

For the compound `CCOc1nc(C(Cl)(Cl)Cl)ns1`, in the assay with Caspase-3 (Homo sapiens), the compound was classed as inactive.

For `CCCC(=NOCC)C1=C(O)CC(CC(C)SCC)CC1=O` (stereo not given), in assay [2], the call was inactive.

In general, AC50 refers to the midpoint of the concentration-response curve, whichever way the signal moves. For `CCCCC(O)(Cn1cncn1)c1ccc(Cl)cc1Cl` (stereo not given), in assay [3], the half-maximal activity concentration (AC50) is 9.08 µM (active).
